According to PubChem BioAssay AID1159580 (chemical genetic matrix, 2015):
In all, about 5,500 compounds went through this assay and about 2,000 (36%) were called active. Another 18% or so got no clear call; they are omitted. Rule as the data show it: active = normalized growth mostly below about 0.91 (no sharp cut-off); inconclusive = no clear call, values can overlap the other calls; inactive = mostly above about 0.92. Some of the results follow.

Assay: chemical genetic growth profiling, strain panel (AID 1159580);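 also: tested at 20 µM; growth read once vehicle control cultures reached saturation at 30 °C; 1 = growth at the plate median or of vehicle wells; lower values mean less growth of the strain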
Details: growth OD

Measured: normalized growth

NC1(C(=O)O)CCCC1
inactive: S. cerevisiae deletion strains, locus YJR075W, strain HOC1, stronger effect = lower value 0.997 | S. cerevisiae deletion strains, locus YKL009W, strain mrt4, stronger effect = lower value 0.993 | S. cerevisiae deletion strains, locus YKL068W, stronger effect = lower value 1 | S. cerevisiae deletion strains, locus YKL085W, strain MDH1 (second series), stronger effect = lower value 0.996 | S. cerevisiae deletion strains, locus YKL085W, strain MDH1, stronger effect = lower value 0.996 | S. cerevisiae deletion strains, locus YKL160W, strain elf1, stronger effect = lower value 1.02 | S. cerevisiae deletion strains, locus YKL190W, strain CNB1, stronger effect = lower value 1.01 | S. cerevisiae deletion strains, locus YKR001C, strain vps1, stronger effect = lower value 0.998 | S. cerevisiae deletion strains, locus YKR026C, strain gcn3, stronger effect = lower value 1.02 | S. cerevisiae deletion strains, locus YKR091W, strain srl3, stronger effect = lower value 1.01 | S. cerevisiae deletion strains, locus YLL001W, strain dnm1, stronger effect = lower value 1.03 | S. cerevisiae deletion strains, locus YLL026W, stronger effect = lower value 1.01 | S. cerevisiae deletion strains, locus YLL041C, strain sdh2, stronger effect = lower value 1.02 | S. cerevisiae deletion strains, locus YLR027C, strain aat2, stronger effect = lower value 1.02 | S. cerevisiae deletion strains, locus YLR039C, strain RIC1, stronger effect = lower value 0.971 | S. cerevisiae deletion strains, locus YLR058C, strain SHM2, stronger effect = lower value 1.01 | S. cerevisiae deletion strains, locus YLR102C, strain apc9, stronger effect = lower value 1 | S. cerevisiae deletion strains, locus YLR113W, strain HOG1, stronger effect = lower value 1.06 | S. cerevisiae deletion strains, locus YLR221C, strain rsa3, stronger effect = lower value 0.994 | S. cerevisiae deletion strains, locus YLR258W, strain gsy2, stronger effect = lower value 1.02 | S. cerevisiae deletion strains, locus YLR262C, strain YPT6 (second series), stronger effect = lower value 1.04 | S. cerevisiae deletion strains, locus YLR262C, strain YPT6, stronger effect = lower value 1.02 | S. cerevisiae deletion strains, locus YLR268W, strain sec22, stronger effect = lower value 1.01 | S. cerevisiae deletion strains, locus YLR320W, strain mms22, stronger effect = lower value 1.03 | S. cerevisiae deletion strains, locus YLR330W, strain CHS5, stronger effect = lower value 1 | S. cerevisiae deletion strains, locus YLR342W, strain FKS1 (second series), stronger effect = lower value 1 | S. cerevisiae deletion strains, locus YLR342W, strain FKS1, stronger effect = lower value 1.02 | S. cerevisiae deletion strains, locus YLR357W, strain rsc2, stronger effect = lower value 1.02 | S. cerevisiae deletion strains, locus YLR370C, strain arc18, stronger effect = lower value 1.02 | S. cerevisiae deletion strains, locus YLR371W, strain rom2, stronger effect = lower value 1 | S. cerevisiae deletion strains, locus YLR384C, strain iki3, stronger effect = lower value 1.02 | S. cerevisiae deletion strains, locus YLR418C, strain cdc73, stronger effect = lower value 0.992 | S. cerevisiae deletion strains, locus YML016C, strain PPZ1, stronger effect = lower value 1 | S. cerevisiae deletion strains, locus YML032C, strain rad52, stronger effect = lower value 0.995 | S. cerevisiae deletion strains, locus YML120C, strain ndi1, stronger effect = lower value 1.03 | S. cerevisiae deletion strains, locus YML124C, strain tub3, stronger effect = lower value 0.998 | S. cerevisiae deletion strains, locus YMR058W, strain fet3, stronger effect = lower value 1.02 | S. cerevisiae deletion strains, locus YMR078C, strain ctf18, stronger effect = lower value 0.998 | S. cerevisiae deletion strains, locus YMR125W, strain sto1, stronger effect = lower value 1.05 | S. cerevisiae deletion strains, locus YMR129W, stronger effect = lower value 1.02 | S. cerevisiae deletion strains, locus YMR205C, strain PFK2, stronger effect = lower value 1.03 | S. cerevisiae deletion strains, locus YMR223W, strain ubp8, stronger effect = lower value 1.01 | S. cerevisiae deletion strains, locus YMR231W, strain pep5, stronger effect = lower value 1.02 | S. cerevisiae deletion strains, locus YMR307W, strain GAS1, stronger effect = lower value 1.01 | S. cerevisiae deletion strains, locus YNL067W, strain RPL9B, stronger effect = lower value 1 | S. cerevisiae deletion strains, locus YNL071W, strain lat1, stronger effect = lower value 1.02 | S. cerevisiae deletion strains, locus YNL128W, strain TEP1, stronger effect = lower value 1.02 | S. cerevisiae deletion strains, locus YNL183C, strain NPR1, stronger effect = lower value 0.946 | S. cerevisiae deletion strains, locus YNL209W, strain ssb2, stronger effect = lower value 1.01 | S. cerevisiae deletion strains, locus YNL233W, strain BNI4, stronger effect = lower value 0.991 | S. cerevisiae deletion strains, locus YNL248C, strain rpa49, stronger effect = lower value 1 | S. cerevisiae deletion strains, locus YNL250W, strain rad50, stronger effect = lower value 1.02 | S. cerevisiae deletion strains, locus YNL271C, strain bni1, stronger effect = lower value 0.998 | S. cerevisiae deletion strains, locus YNL298W, strain CLA4, stronger effect = lower value 1.01 | S. cerevisiae deletion strains, locus YNL307C, strain MCK1, stronger effect = lower value 0.996 | S. cerevisiae deletion strains, locus YNL322C, strain KRE1 (second series), stronger effect = lower value 1.01 | S. cerevisiae deletion strains, locus YNL322C, strain KRE1, stronger effect = lower value 1.01 | S. cerevisiae deletion strains, locus YNR049C, strain mso1, stronger effect = lower value 1.01 | S. cerevisiae deletion strains, locus YNR052C, strain pop2, stronger effect = lower value 1.01 | S. cerevisiae deletion strains, locus YOL006C, strain TOP1, stronger effect = lower value 0.987 | S. cerevisiae deletion strains, locus YOL012C, strain htz1 0.665 | S. cerevisiae deletion strains, locus YOL147C, strain pex11, stronger effect = lower value 0.993 | S. cerevisiae deletion strains, locus YOR001W, strain rrp6, stronger effect = lower value 1.03 | S. cerevisiae deletion strains, locus YOR061W, strain CKA2, stronger effect = lower value 1.01 | S. cerevisiae deletion strains, locus YOR069W, strain VPS5, stronger effect = lower value 1.01 | S. cerevisiae deletion strains, locus YOR070C, strain gyp1, stronger effect = lower value 1.02 | S. cerevisiae deletion strains, locus YOR080W, strain dia2, stronger effect = lower value 1.02 | S. cerevisiae deletion strains, locus YOR083W, strain WHI5, stronger effect = lower value 1.03 | S. cerevisiae deletion strains, locus YOR106W, strain vam3, stronger effect = lower value 1.02 | S. cerevisiae deletion strains, locus YOR136W, strain idh2, stronger effect = lower value 0.998 | S. cerevisiae deletion strains, locus YOR144C, strain elg1, stronger effect = lower value 0.997 | S. cerevisiae deletion strains, locus YOR184W, strain ser1, stronger effect = lower value 0.996 | S. cerevisiae deletion strains, locus YOR231W, strain MKK1, stronger effect = lower value 1.04 | S. cerevisiae deletion strains, locus YOR265W, strain rbl2, stronger effect = lower value 1.01 | S. cerevisiae deletion strains, locus YOR270C, strain vph1, stronger effect = lower value 1.07 | S. cerevisiae deletion strains, locus YOR290C, strain snf2, stronger effect = lower value 1.02 | S. cerevisiae deletion strains, locus YOR316C, strain cot1, stronger effect = lower value 1 | S. cerevisiae deletion strains, locus YPL051W, strain arl3, stronger effect = lower value 1.03 | S. cerevisiae deletion strains, locus YPL055C, strain LGE1, stronger effect = lower value 1.03 | S. cerevisiae deletion strains, locus YPL078C, strain atp4, stronger effect = lower value 1.04 | S. cerevisiae deletion strains, locus YPL106C, strain sse1, stronger effect = lower value 1.02 | S. cerevisiae deletion strains, locus YPL240C, strain hsp82, stronger effect = lower value 1.01 | S. cerevisiae deletion strains, locus YPL256C, strain CLN2, stronger effect = lower value 1.04 | S. cerevisiae deletion strains, locus YPR119W, strain clb2, stronger effect = lower value 0.998 | S. cerevisiae deletion strains, locus YPR141C, strain kar3, stronger effect = lower value 0.991 | S. cerevisiae deletion strains, locus YPR163C, strain tif3, stronger effect = lower value 1 | S. cerevisiae deletion strains, locus YPR167C, strain met16, stronger effect = lower value 0.992 | S. cerevisiae deletion strains, strain wtn01, stronger effect = lower value 0.994 | S. cerevisiae strains, strain wild type, stronger effect = lower value 1.01
